# Compounds with a hit are over-represented: about 2.8% of the library has one in this group of screens.
# TROY signal inh = TROY signaling inhibition; Q293 LMP1-TROYcd NF-kB luciferase reporter, 4 h; inhibition, % at 10 µM; AID 1347056; 0.98% of 360,000 active;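 active = compounds whose plate-normalised and pattern-corrected inhibition of the luciferase reporter signal at the single screening dose is 50% or more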
# LGR2 inh = blocks bursicon-induced cAMP signaling via Drosophila LGR2 | HEK293 LGR2, CRE-luciferase, bursicon-stimulated, 4 h | inhibition, % at 9.99 µM | 0.35% of 380,000 active | AID 720647;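 active = drop in luminescence signal, shown as inhibition above about 50% in the replicate tests, limit read from the data, passing the limit was not always enough; inconclusive = probably only some replicates passing the limit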;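 also: agonist challenge used bursicon conditioned medium at about half maximal strength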
# TWEAK-Fn14 inh = blocks TWEAK-Fn14 interaction in a reporter cell assay; TWEAK-stimulated Fn14 reporter cells, luciferase luminescence, 8 h; inhibition, % at 10 µM; 2% of 360,000 active; AID 1159606; in the data active = inhibition above about 50%
# PAX8 reporter = PAX8 transcriptional activity inhibition | RMG-I TPO-luciferase reporter, SteadyGlo, 24 h | inhibition, % at 12.6 µM | 1.2% of 360,000 active | AID 652154;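 active = mean replicate inhibition at least 60% with every replicate also reaching 60%; inconclusive = only one of the two criteria is met; inactive = mean below 60% and not all replicates reaching 60%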;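 also: luciferase light reporting Pax8 driven TPO promoter activity; plate controls were median of neutral control wells for no effect and mitoxantrone controls for full effect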
# EWS-Fli inh = blocks EWS/Fli oncoprotein-driven transcription; A673 NR0B1-luciferase reporter, viability-normalised; inhibition, % at 12.6 µM; 0.67% of 350,000 active; AID 651661;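 active = mean inhibition of at least 50% after viability correction, with every replicate also passing that limit; inconclusive = mean reaches 50% but only one of two replicates passes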;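 also: firefly luciferase signal divided by Alamar Blue viability fluorescence both relative to DMSO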
# * hit, by the source's call; ? = inconclusive; . = no result given; ! = a repeat was not active.
SMILES,TROY signal inh,LGR2 inh,TWEAK-Fn14 inh,PAX8 reporter,EWS-Fli inh
COC(=O)Cn1c(=O)c(C(=O)CCl)c(N)n(Cc2ccccc2)c1=O,-2,-8,31,63*,?
CCCNC(=O)[C@H]1[C@H](CO)[C@H]2Cn3c(ccc(-c4ccccc4F)c3=O)[C@@H]1N2CC1CC1,.,-16,.,-1,1
C[C@H](NC(=O)C[C@@H]1C=C[C@@H](NC(=O)C2CC2)[C@H](CO)O1)c1ccccc1,.,10,.,-4,-12
C[C@H]1CN([C@@H](C)CO)C(=O)Cc2cc(NC(=O)NC3CCCCC3)ccc2O[C@@H]1CN(C)Cc1ccc(-c2ccccc2)cc1,.,-5,.,103*,13
O=C(/C=C/c1ccccc1)NC(NC(=S)Nc1cccc(O)c1)C(Cl)(Cl)Cl (stereo not given),47,17,56*,9,.
c1ccc2sc(SCSc3nc4ccccc4s3)nc2c1,-50,-21,-90,-60,-26
COc1cc(Cl)c(S(=O)(=O)NCc2cccnc2)cc1Cl,54*,7,84*,.,2
Cc1ccc(S(=O)(=O)N(C)C[C@@H]2OCCCC[C@@H](C)Oc3ccc(NS(=O)(=O)c4ccc(Cl)cc4)cc3C(=O)N([C@H](C)CO)C[C@H]2C)cc1,.,4,.,77*,-4
Cc1cc(Cl)n2c(nc3ccccc32)c1C#N,-4,-3,6,55,24
O=C(CSc1nc2ccccc2c(=O)n1NC(=O)Cc1ccccc1)NCc1ccccc1,-9,.,1,-5,.
CCS(=O)(=O)N1CCC2(CC1)CN(C(=O)c1cccc(F)c1)[C@H](CO)c1c2c2ccc(OC)cc2n1C,.,-6,.,-2,-5
COc1ccc(N2CC(C(=O)N/N=C/c3ccc(C)cc3)CC2=O)cc1 (stereo not given),15,3,5,20,60*
C[C@@H]1CCCCO[C@H](CN(C)C(=O)Nc2ccccc2)[C@@H](C)CN([C@@H](C)CO)C(=O)c2cc(NC(=O)c3ccncc3)ccc2O1,.,-3,.,-21,1
O=C(Nc1ccc(N2CCOCC2)cc1)c1nc2ccccc2s1,55*,29,40,-146,28
OC1(c2ccccc2)CC(c2ccccc2)c2ccccc2O1 (stereo not given),50*,15,12,10,2
COc1ccccc1CNc1nc(NCC2CC2)nc2ccsc12,20,4,4,31,-16
C[C@H]1CCCCO[C@@H](CN(C)Cc2ccc(C(F)(F)F)cc2)[C@@H](C)CN([C@@H](C)CO)C(=O)c2cc(NC(=O)CCC(F)(F)F)ccc2O1,.,20,.,7,18
O=C(O)C1CCC(CNCc2ccccc2Cl)CC1 (stereo not given),6,0,56*,-3,-15
C[C@@H]1CN([C@H](C)CO)C(=O)c2cccc(NC(=O)Nc3cccc4ccccc34)c2O[C@@H]1CN(C)C(=O)Nc1ccc(C(F)(F)F)cc1,.,23,.,44,-9
Fc1ccc2[nH]c3c(N4CCN(c5ccccc5)CC4)ncnc3c2c1,76*,.,102*,.,.
c1csc(-c2nnc(-c3ccc(N4CCOCC4)cc3)o2)c1,-3,.,59*,.,.
CCc1nnc(NC(=O)CN2CCN(Cc3cccc(F)c3)CC2)s1,-11,-2,53*,20,-7
C[C@@H]1CN([C@H](C)CO)C(=O)c2cccc(NS(C)(=O)=O)c2O[C@H]1CN(C)Cc1ccc2c(c1)OCO2,.,-9,.,-13,.
Cc1ccc(-c2ccc(C3[C@@H]4CN(S(=O)(=O)c5ccc(C)cc5)C[C@H]3N4)cc2)cc1 (stereo not given in full),.,0,.,73*,8
CCS(=O)(=O)Nc1ccc2c(c1)C(=O)N(C)C[C@@H](OC)[C@@H](C)CN(CC1CCCCC1)[C@H](C)CO2,.,-18,.,-2,1
SMILES,TROY signal inh,LGR2 inh,TWEAK-Fn14 inh,PAX8 reporter,EWS-Fli inh
Cc1c(C(=O)NCc2ccccc2)oc2ccc(S(=O)(=O)N3CCC4(CC3)OCCO4)cc12,-10,.,20,-2,.
COc1cccc(Nc2nnc(SCN3C(=O)c4ccccc4C3=O)s2)c1,-6,.,-4,84*,-14
COc1ccc(S(=O)(=O)N(C)C[C@@H]2Oc3ccc(NC(=O)C4CCCCC4)cc3C(=O)N([C@H](C)CO)C[C@@H]2C)cc1,.,-4,.,.,-4
COc1cccc(-c2ccc([C@H]3[C@@H](CO)N4CCCCN(CC5CCOCC5)C[C@H]34)cc2)c1,.,.,.,-42,3
N#Cc1ccccc1Sc1ccccc1C(=O)OCC(=O)NC12CC3CC(CC(C3)C1)C2,35,3,63*,-3,.
C=C(C)c1cccc(C(C)(C)NC(=O)Nc2ccc(C)cn2)c1,-14,-11,22,27,-46
C/C=C/c1ccc([C@H]2[C@@H](CO)N(CCC(F)(F)F)C23CN(C(=O)CC)C3)cc1,.,20,.,.,6
C[C@H](CO)N1C[C@H](C)[C@@H](CN(C)C(=O)Nc2ccnc(N3CCOCC3)c2)OCc2cnnn2CCCC1=O,-13,-10,7,91*!,7
CCC(CC)C(=O)N1CCCC(c2nc(-c3cccs3)no2)C1 (stereo not given),-28,.,-24,-33,.
COc1cccc(C(=O)CC(=O)C(=O)Nc2cc(OC)ccc2OC)c1,-19,-9,21,1,7
CN(C)c1cnn(-c2ccccc2)c(=O)c1Cl,-23,.,-8,-61,-6
C=CCn1c(C)c(/C=C/c2cc[n+](C)cc2)c2ccccc21,35,22,16,53,4
C[C@@H]1CN([C@H](C)CO)C(=O)c2cc(NC(=O)Nc3cccc4ccccc34)ccc2O[C@H]1CN(C)S(C)(=O)=O,.,-20,.,5,4
C=C1C(C(=O)N2CCOCC2)C1C(=O)N1CCOCC1 (stereo not given),57*,-5,78*,.,2
Cc1ccc(S(=O)(=O)N[C@@H]2C=C[C@H](CC(=O)NCCCN(C)C)O[C@@H]2CO)cc1,.,-5,.,-5,-2
O=C(N/N=C/c1c(O)ccc2ccccc12)c1cccnc1,1,0,-5,70*,24
Cc1cc(C(=O)COC(=O)C2CCN(C(=O)c3ccc(Cl)cc3)CC2)c(C)n1CC1CCCO1 (stereo not given),19,2,68*,-91,-12

# Assay outcomes as filed in PubChem BioAssay.
